Here are results for 93 molecules from PubChem BioAssay AID624352 (Sanford-Burnham Center for Chemical Genomics, 2012).

The campaign covered roughly 360,000 compounds. About 2,600 (0.72%) were called active. The sample holds actives, similar compounds and a random draw of the others, so the mix is not that of the screen. Values without a mark were called inactive.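 How the source made its calls: active means inhibition of the luminescence signal of 40% or more relative to plate controls, in a single-dose primary screen at 18.75 µM; inactive means the rest.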

This experiment can be described thus: blockers of HIF-2a driven luciferase – luminescence, 786-0 RCC cells, primary screen (AID 624352). Conditions: 786-0 RCC cells HIF-2a reporter, overnight, at 18.8 µM, active compounds read high.
The inhibition is the relative decrease from the control value, in per cent. In the case of `O=C(Cc1cccc2ccccc12)NNC(=O)Nc1ccc(Cl)cc1`, the inhibition was -196%.
Regarding `Cc1cccc2sc(N(CCCN(C)C)C(=O)CCS(=O)(=O)c3ccccc3)nc12`, the inhibition was 56.1% (active).
In the case of `COCCn1c(SCC(=O)Nc2nc(C)cs2)nnc1C(C)C`, the inhibition was 9.65%.
To `CN(C)S(=O)(=O)c1cc(NC(=O)CN2C(=O)NC3(CCCc4ccccc43)C2=O)ccc1Cl` (stereo not drawn) belongs 12.2%; to `CCOc1ccc(OCC(=O)Nc2c3c(nn2C(C)(C)C)CS(=O)(=O)C3)cc1`, -1.94%.
To `O=C(CCl)Nc1cccc(CP(=O)(c2ccccc2)c2ccccc2)c1` belongs 44.2% (active); to `CC1CN(C(=O)COC(=O)c2cccc(NS(=O)(=O)c3ccccc3)c2)CC(C)O1` (stereo not drawn), 10.2%; to `CCN1CCN(C(=O)c2cc3cc4ccc(OC)cc4nc3s2)CC1`, -78.9%.
As to `Cc1ccc(-c2noc(CNC(=O)c3ccoc3C)n2)cc1`, the inhibition is 89% (active).
Turning to `O=C(NCCC(=O)N1O[C@@H]2C=C[C@H]1C2)OCC1c2ccccc2-c2ccccc21`, the inhibition is 3.4%.
As for `Cc1cccc(-n2ncc(Cl)c(Cl)c2=O)c1`, the figure is 84.5% (active); as for `O=C(C1=C[C@H](c2coc3ccccc3c2=O)C[C@H](OCc2ccc(CO)cc2)O1)N1CCN(Cc2ccccc2)CC1`, 25%; as for `N#C/C(=C(\O)CCl)c1nnc2n1CCCCC2`, -5.99%.
Consider `CCC(=O)Nc1ccc(C(=O)CSc2nnc(CNc3ccc(Cl)cc3)o2)cc1OC`, for which the inhibition is 14.6%.
As for `CN(CCC(=O)Nc1cc(S(=O)(=O)N(C)C)ccc1Cl)CC(=O)Nc1ccc(F)cc1`, the figure is 11.6%; as for `CC1CCc2sc3nc(N4CCN(CCO)CC4)n4ncnc4c3c2C1` (stereo not drawn), -149%; as for `Cc1ccc(N(Cc2ccccc2O)C(=O)c2ccccc2F)cc1`, 16.1%.
For `CC(=O)Nc1ccc(NC(=O)CC2CCCC2)cc1`, the inhibition was -38.5%.
Turning to `CCN(C(=O)c1cc([N+](=O)[O-])ccc1NCc1cccnc1)c1ccccc1`, the inhibition was 11.9%.
For the molecule `COc1ccc(S(=O)(=O)N2CCN(C(=O)NC3CCCCC3)CC2)cc1`, the inhibition was 12.4%.
In the case of `CC(C)C(C(=O)NC1CCCCC1)N(CC1CCCO1)C(=O)CNS(=O)(=O)c1ccc(F)cc1` (stereo not drawn), the inhibition is 12.1%.
Consider `CC1=NC2(CCCc3c2no[n+]3[O-])N(O)C1(C)C` (stereo not drawn), for which the inhibition was -5.63%.
Turning to `CC(NS(=O)(=O)c1ccccc1)c1n[nH]c(=S)n1-c1ccccc1` (stereo not drawn), the inhibition was 16.8%.
With `Fc1ccc2nc(-c3ccccc3)nc(SCc3nnc(-c4ccccc4)o3)c2c1`, the inhibition was 23.8%.
Consider `CC(=O)Nc1ccc(NC(=O)[C@@H](NC(=O)c2cccc(C)c2)C(C)C)cc1`, for which the inhibition is 4.88%.
Turning to `CCOc1ccc(NCCC(=O)c2ccc3c(c2)OCO3)cc1`, the inhibition was -129%.
Take `CC(Sc1nncn1C)C(=O)NCCC1=CCCCC1` (stereo not drawn): the inhibition is 1.01%.
On to `CCCc1[nH]nc2c1C(c1ccc(Br)s1)C(C#N)=C(N)O2` (stereo not drawn), for which the inhibition is 80.8% (active).
On to `COc1ccc(CN2CCNC(=O)C2CC(=O)N(C)Cc2ccccn2)cc1OC` (stereo not drawn), for which the inhibition is 9.28%.
As to `Cc1ccc(OCC(=O)NC(C)c2ccccc2)c([N+](=O)[O-])n1` (stereo not drawn), the inhibition is 17.9%.
As for `Cc1ccc(NNC(=O)c2cccs2)cc1Cl`, the figure is -22.8%; as for `O=C(CNCc1ccc(Cl)cc1)Nc1cccc(C(=O)O)c1`, 2.72%; as for `c1ccc(-c2ccnc3nc(-n4cccc4)nn23)cc1`, -8.27%.
To `COc1cc(C(O)c2nc(-c3cccc(C(=O)O)c3)cs2)ccc1F` (stereo not drawn) belongs -9.8%.
On to `CN(C)S(=O)(=O)c1ccc(Oc2ccc(S(=O)(=O)N(C)C)cc2)cc1`, for which the inhibition was 0.813%.
Take `O=C(CCl)N(Cc1cccc([N+](=O)[O-])c1)c1cccc(Cl)c1`: the inhibition was 40.9% (active).
Consider `COc1ccc(-c2oc3ncn(Cc4ccco4)c(=N)c3c2-c2ccc(OC)cc2)cc1`, for which the inhibition is 8.92%.
As for `Cc1csc(NC(=O)CSc2ccc(-c3ccc(F)cc3)nn2)n1`, the figure is -4.55%; as for `Cc1nnnn1/C(=C\c1ccccc1)C(=O)OCC(=O)N1CC2(C)CC1CC(C)(C)C2` (stereo not drawn), 50.7% (active).
With `O=C(OC1CCOC1=O)c1cccc(S(=O)(=O)Nc2ccc(F)cc2)c1` (stereo not drawn), the inhibition is 14.8%.
Regarding `CCCC(=O)N1CCN(c2nnc(-c3ccc(C)cc3)c3ccccc23)CC1`, the inhibition is 12.6%.
As for `CN1OC[C@@H]2CN(S(=O)(=O)c3cccc(C(F)(F)F)c3)[C@H](c3ccc(-c4cc5ccccc5o4)cc3)C[C@@H]21`, the inhibition is 50.8% (active).
Consider `Cc1nc(SCC(=O)c2ccccc2)c([N+](=O)[O-])[nH]1`, for which the inhibition is 8.52%.
As for `O=C(NCCc1cccc(F)c1)C1CC(O)CN1C(=O)Nc1ccccc1` (stereo not drawn), the figure is 17.9%; as for `CCC(C)Cn1c(O)cc2nn(-c3nc4ccccc4s3)c(=O)c-2c1C` (stereo not drawn), 80.9% (active); as for `CCCCOC(=O)CNc1nnc(SCC(=O)OCC)[nH]c1=O`, 16.2%.
Turning to `CCN(CC)CCCC(C)n1c2nc(=O)[nH]c(=O)c-2nc2cc(Cl)ccc21` (stereo not drawn), the inhibition was 70.8% (active).
As for `O=C(c1ccc(Cl)c(S(=O)(=O)N2CCCCCC2)c1)N1CCN(c2ccc(O)cc2)CC1`, the figure is 11.3%; as for `COCCNC(=O)CN(Cc1ccco1)C(=O)CCC(=O)Nc1nccs1`, 3.02%.
In the case of `COc1cccc(CNC(=O)C2CCCN(c3ncnc4c3nc3n4CCCCC3)C2)c1` (stereo not drawn), the inhibition was 0.819%.
Regarding `CC(=O)OCC1(O)CC23CCC4c5ccoc5CCC4(C)C2CCC1C3` (stereo not drawn), the inhibition is 7.41%.
As for `CC(=O)Nc1ccc(CC#N)cc1`, the inhibition was 18.5%.
As for `O=C(CNCc1ccco1)Nc1cc(S(=O)(=O)N2CCOCC2)ccc1N1CCCC1`, the inhibition was 12.6%.
As for `O=C(O)c1ccc(N/N=C/c2ccc3ncccc3c2)cc1`, the inhibition was 54.5% (active).
To `Cc1ccc(NC(=O)N2CCC(C(=O)NCc3ccc(F)cc3)CC2)cc1` belongs 11.1%.
As for `CCc1ccc(Oc2nc([N+](=O)[O-])nn2C)cc1`, the figure is -0.728%.
To `COc1ccc2c(C)c(CCC(=O)NC3CC3)c(=O)oc2c1C` belongs -156%; to `Cc1[nH]c2ccc(S(N)(=O)=O)cc2c1C`, 11.6%.
`CCOC(=O)c1c(C)[nH]c(C2=NNC(=NC(C)COC)SC2)c1C` (stereo not drawn): the inhibition was -141%.
Regarding `O=[N+]([O-])c1c(NCCO)cc(Sc2nc3ccccc3s2)c2nonc12`, the inhibition was 87% (active).
Take `O=C(Nc1ccccc1C(=O)O)c1cc(S(=O)(=O)N2CCCCC2)cs1`: the inhibition is -9.72%.
For the molecule `CN(C)c1nc2n(c(=O)n1)CCO2`, the inhibition is 6.35%.
On to `CCCN1C2CCCC1CC(NC(=O)NC13CC4CC(CC(C4)C1)C3)C2` (stereo not drawn), for which the inhibition is 19.4%.
Regarding `COc1cc(OC)c(C2=NOC(C(=O)Nc3c(C)n(C)n(-c4ccccc4)c3=O)C2)cc1Cl` (stereo not drawn), the inhibition was 11.3%.
Take `c1ccc2cc(CCCc3cc4ccccc4cn3)ncc2c1`: the inhibition was -39.5%.
With `CCCCCCCCCCOC(=O)C[N+](C)(C)CC1CCCCC1O` (stereo not drawn), the inhibition was 7.58%.
Regarding `C/C(=N\NS(=O)(=O)c1ccc(Cl)cc1)c1ccc(NC(=O)c2ccco2)cc1`, the inhibition was -80.3%.
Consider `CN(C(=O)CN1C(=O)/C(=C/c2ccc(Cl)cc2)SC1=S)C1CCS(=O)(=O)C1` (stereo not drawn), for which the inhibition was -14%.
To `Cc1ccc(S(=O)(=O)N(C)CC(=O)N2CCc3ccccc32)cc1` belongs -0.159%; to `CCc1ccc(CNC(=O)C2CCCN(c3nc4ccccc4o3)C2)cc1` (stereo not drawn), 12.9%.
As for `O=C(COC(=O)Cc1ccccc1F)NCCc1ccccc1`, the figure is -1.26%; as for `COc1ccc(Br)cc1S(=O)(=O)N1CCN=C1C`, 13.2%.
With `O=C(Cc1ccc(Cl)cc1)NCc1nc(-c2ccccc2)no1`, the inhibition was 8.68%.
With `O=c1oc2ccccc2cc1-c1cn(-c2ccccc2)c(=S)[nH]1`, the inhibition is 73.6% (active).
Take `Cc1ccc(-c2cn3cc(C)ccc3n2)cc1`: the inhibition is 71.3% (active).
Consider `Cc1cc(C)c2c(NC(=O)C3CC3)nn(C)c2n1`, for which the inhibition was 0.567%.
`CC(C)n1cnc2c(Nc3cccc(Cl)c3)nc(N(CCO)CCCO)nc21`: the inhibition was 51.3% (active).
As for `NS(=O)(=O)c1cccc(NC(=O)COC(=O)c2cc([N+](=O)[O-])ccc2N2CCCC2)c1`, the inhibition is 25.4%.
In the case of `O=C(NC(=S)N1CCN(Cc2ccccc2)CC1)c1ccccc1`, the inhibition was 3.06%.
On to `Cc1nn(-c2ccccc2)c(=O)c2noc(C)c12`, for which the inhibition was 3.29%.
As for `COc1ccc(C(=O)Nc2ccccc2C(=O)N/N=C/c2ccc(O)c(OC)c2)cc1`, the inhibition is 69.5% (active).
As for `Cc1cccc(NS(=O)(=O)c2ccc(C)c(C(=O)NCc3cccnc3)c2)c1`, the figure is 9.9%; as for `CN(C(=O)Nc1ccc(Cl)cc1)n1cnc2ccccc2c1=O`, -36.5%.
Turning to `COc1ccc(-c2onc3ccc(C(C)=O)cc23)cc1`, the inhibition is -105%.
Regarding `Cc1cccc(C(=O)Nc2ccc(CC(=O)O)cc2)c1`, the inhibition is 60.9% (active).
Take `c1ccc(-c2cnc(CN3CCN(c4ccccc4)CC3)o2)cc1`: the inhibition was -16.5%.
As to `CCc1ccc(-n2c(=S)sc3c(=O)n(-c4ccccc4OC)c(=S)[nH]c32)cc1`, the inhibition was 8.96%.
Take `CC(C)(C)C1CCC(C(=O)Nc2cccnc2)CC1` (stereo not drawn): the inhibition was 10%.
In the case of `CC(OC(=O)/C=C/c1ccccc1)C(=O)NC1CCCCC1C` (stereo not drawn), the inhibition was 8.8%.
For the molecule `CCOC(=O)c1nn(-c2ccccc2F)c2nc(Nc3ccccc3)cc(=O)n12`, the inhibition is 7.21%.
To `O=C1/C(=C\c2ccc([N+](=O)[O-])cc2)CS(=O)(=O)C/C1=C/c1ccc([N+](=O)[O-])cc1` belongs 92.6% (active); to `Cc1ccc(-c2cnc(NC(=O)CCC(=O)N(C)Cc3ccccc3)n2C)cc1`, -43.9%.
Consider `Cc1c[n+]([O-])ccc1[N+](=O)[O-]`, for which the inhibition was 3.58%.
